Results reported in the supplement of paper PMC10849652.
About 8,800 targets were measured; listed, in parts, are those with a hit and a random draw of the rest. About 0.5% of all pairs of compound and target were hits.

Assays:
Experiment in all cases: log2 fold change, soluble protein after heating vs DMSO (PISA); higher = thermal stabilisation; K562 lysate, 10 uM; active = over 0.2 and 3.5 SD of the protein, either way, in both replicates (recomputed)
lapatinib = compound: CS(=O)(=O)CCNCc1ccc(-c2ccc3ncnc(Nc4ccc(OCc5cccc(F)c5)c(Cl)c4)c3c2)o1 [lapatinib]
Outline: (§1)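 The values are log-two fold changes in thermal stability compared with solvent controls and come from duplicates. They were obtained by TMTpro 16plex LC-MS/MS, with channel sums equalised, on the supernatant after 21,000xg for 90 min. That supernatant came from crude K562 extract at 1 mg/mL protein treated with 10 μM compound for 30 min, heated for 3 min across 48°C-58°C, pooled and brought to 0.5% NP-40 at 4°C.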

crizotinib = compound: C[C@@H](Oc1cc(-c2cnn(C3CCNCC3)c2)cnc1N)c1c(Cl)ccc(F)c1Cl [crizotinib]
Outline: as §1

[1] = compound: C[C@H](C1=CC=C(C=C1)C(=O)NC2=C3C=CNC3=NC=C2)N
Outline: as §1

duvelisib = compound: C[C@H](Nc1ncnc2nc[nH]c12)c1cc2cccc(Cl)c2c(=O)n1-c1ccccc1 [duvelisib]
Outline: as §1

gandotinib = compound: Cc1cc(Nc2cc(CN3CCOCC3)c3nc(C)c(Cc4ccc(Cl)cc4F)n3n2)n[nH]1 [gandotinib]
Outline: as §1

tozasertib = compound: Cc1cc(Nc2cc(N3CCN(C)CC3)nc(Sc3ccc(NC(=O)C4CC4)cc3)n2)n[nH]1 [tozasertib]
Outline: as §1

doramapimod = compound: Cc1ccc(-n2nc(C(C)(C)C)cc2NC(=O)Nc2ccc(OCCN3CCOCC3)c3ccccc23)cc1 [doramapimod]
Outline: as §1

[2] = compound: Cc1cccc(CC(=O)N2CCc3c2ccc(-c2cn(C)c4ncnc(N)c24)c3F)n1
Outline: as §1

nilotinib = compound: Cc1cn(-c2cc(NC(=O)c3ccc(C)c(Nc4nccc(-c5cccnc5)n4)c3)cc(C(F)(F)F)c2)cn1 [nilotinib]
Outline: as §1

[3] = compound: Cc1nc(Nc2n[nH]c3c2CN(C(=O)N[C@H](CN(C)C)c2ccccc2)C3(C)C)c2sccc2n1
Outline: as §1

dasatinib = compound: Cc1nc(Nc2ncc(C(=O)Nc3c(C)cccc3Cl)s2)cc(N2CCN(CCO)CC2)n1 [dasatinib]
Outline: as §1

[4] = compound: Cc1ncc(-c2ccnc(Nc3ccc(S(C)(=O)=O)cc3)n2)n1C(C)C
Outline: as §1

[5] = compound: Cn1cc(-c2ccc3c(c2)CCN3C(=O)Cc2cccc(C(F)(F)F)c2)c2c(N)ncnc21
Outline: as §1

quisinostat = compound: Cn1cc(CNCC2CCN(c3ncc(C(=O)NO)cn3)CC2)c2ccccc21 [quisinostat]
Outline: as §1

tipifarnib = compound: Cn1cncc1[C@@](N)(c1ccc(Cl)cc1)c1ccc2c(c1)c(-c1cccc(Cl)c1)cc(=O)n2C [tipifarnib]
Outline: as §1

[6] = compound: NC(=O)Nc1cc(-c2cccc(F)c2)sc1C(=O)N[C@H]1CCCNC1
Outline: as §1

[7] = compound: NC(=O)c1cnc(N[C@@H]2CCCC[C@@H]2N)nc1Nc1cccc(-n2nccn2)c1
Outline: as §1

pictilisib = compound: CS(=O)(=O)N1CCN(Cc2cc3nc(-c4cccc5[nH]ncc45)nc(N4CCOCC4)c3s2)CC1 [pictilisib]
Outline: as §1

bafetinib = compound: Cc1ccc(NC(=O)c2ccc(CN3CC[C@H](N(C)C)C3)c(C(F)(F)F)c2)cc1Nc1nccc(-c2cncnc2)n1 [bafetinib]
Outline: as §1

[8] = compound: NC1(c2ccc(-c3nc4ccn5c(=O)[nH]nc5c4cc3-c3ccccc3)cc2)CCC1
Outline: as §1

Measured: log2 fold change

TCF4 (UniProt P15884)
UniProt P15884, sequence (P15884 whole entry, looked up): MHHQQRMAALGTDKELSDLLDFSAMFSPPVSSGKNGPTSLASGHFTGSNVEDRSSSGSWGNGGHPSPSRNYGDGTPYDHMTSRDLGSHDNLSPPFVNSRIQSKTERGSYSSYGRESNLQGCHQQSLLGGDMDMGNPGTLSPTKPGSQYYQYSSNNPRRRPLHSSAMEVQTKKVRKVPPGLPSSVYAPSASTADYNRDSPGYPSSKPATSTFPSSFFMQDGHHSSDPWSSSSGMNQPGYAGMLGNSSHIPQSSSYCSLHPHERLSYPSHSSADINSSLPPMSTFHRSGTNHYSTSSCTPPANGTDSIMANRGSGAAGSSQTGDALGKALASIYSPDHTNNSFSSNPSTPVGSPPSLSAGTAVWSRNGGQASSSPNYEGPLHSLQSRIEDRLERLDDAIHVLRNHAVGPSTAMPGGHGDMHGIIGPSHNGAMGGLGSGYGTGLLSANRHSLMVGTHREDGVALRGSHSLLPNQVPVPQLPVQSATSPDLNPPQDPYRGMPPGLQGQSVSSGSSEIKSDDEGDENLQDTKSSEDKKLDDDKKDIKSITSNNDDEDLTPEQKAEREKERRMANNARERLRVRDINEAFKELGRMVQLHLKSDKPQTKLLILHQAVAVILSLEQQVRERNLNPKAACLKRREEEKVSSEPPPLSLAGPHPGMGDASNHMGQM
inactive: lapatinib -0.212 | crizotinib 0.128 | [1] 0.039 | duvelisib 0.039 | gandotinib -0.022 | tozasertib -0.044 | doramapimod -0.099 | [2] 0 | nilotinib -0.004 | [3] -0.139 | dasatinib 0.077 | [4] -0.057 | [5] 0.01 | quisinostat 0.161 | tipifarnib -0.147 | [6] 0.064 | [7] 0.016

TTC37 (UniProt Q6PGP7)
inactive: lapatinib -0.157 | pictilisib -0.03 | crizotinib -0.202 | duvelisib 0.096 | doramapimod 0.069 | bafetinib -0.26 | nilotinib 0.03 | [3] -0.001 | dasatinib -0.163 | [4] 0.013 | [5] -0.085 | tipifarnib -0.012 | [6] 0.065 | [7] 0.005 | [8] -0.087
active: quisinostat -0.408

UCHL5 (UniProt Q5LJA9)
inactive: lapatinib 0.027 | pictilisib 0.001 | crizotinib -0.036 | [1] -0.07 | duvelisib 0.082 | gandotinib -0.074 | tozasertib 0.003 | doramapimod 0.067 | bafetinib -0.07 | [2] -0.156 | dasatinib -0.214 | [5] -0.075 | quisinostat -0.186 | [6] -0.024 | [7] 0.009 | [8] 0.006

UBR1 (UniProt Q8IWV7)
inactive: lapatinib -0.018 | pictilisib -0.035 | crizotinib -0.082 | [1] -0.046 | duvelisib 0.01 | gandotinib -0.081 | tozasertib 0 | doramapimod 0.039 | bafetinib -0.065 | [2] 0.032 | nilotinib -0.022 | [3] 0.01 | dasatinib -0.012 | [4] 0.013 | [5] 0.046 | quisinostat -0.093 | tipifarnib 0.007 | [6] 0.021 | [7] -0.006 | [8] -0.021

TNIK isoform 5 (UniProt Q9UKE5)
inactive: lapatinib -0.098 | pictilisib 0.046 | crizotinib -0.035 | [1] 0.051 | duvelisib 0.009 | gandotinib 0.025 | doramapimod 0.311 | bafetinib -0.055 | [2] -0.02 | dasatinib 0.187 | [5] 0.019 | quisinostat -0.218 | [7] 0.019
active: [6] 0.539

UBXN2B (UniProt Q14CS0)
UniProt Q14CS0, sequence (Q14CS0 whole entry, looked up): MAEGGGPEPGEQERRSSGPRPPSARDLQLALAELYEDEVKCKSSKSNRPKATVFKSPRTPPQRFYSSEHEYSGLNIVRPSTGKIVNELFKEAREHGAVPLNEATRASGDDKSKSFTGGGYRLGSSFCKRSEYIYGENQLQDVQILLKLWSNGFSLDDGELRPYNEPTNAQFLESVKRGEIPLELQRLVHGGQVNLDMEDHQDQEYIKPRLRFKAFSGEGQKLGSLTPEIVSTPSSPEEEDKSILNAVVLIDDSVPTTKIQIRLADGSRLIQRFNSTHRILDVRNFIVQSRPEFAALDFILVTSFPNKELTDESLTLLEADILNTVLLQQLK
inactive: lapatinib -0.226 | pictilisib -0.036 | [1] -0.01 | duvelisib 0.07 | gandotinib 0.213 | tozasertib 0.027 | bafetinib 0.003 | [2] -0.005 | nilotinib -0.04 | [3] -0.068 | dasatinib 0.08 | [4] -0.208 | [5] -0.099 | tipifarnib 0.021 | [7] -0.024 | [8] -0.06

TMEM177 (UniProt Q53S58)
UniProt Q53S58, sequence (Q53S58 whole entry, looked up): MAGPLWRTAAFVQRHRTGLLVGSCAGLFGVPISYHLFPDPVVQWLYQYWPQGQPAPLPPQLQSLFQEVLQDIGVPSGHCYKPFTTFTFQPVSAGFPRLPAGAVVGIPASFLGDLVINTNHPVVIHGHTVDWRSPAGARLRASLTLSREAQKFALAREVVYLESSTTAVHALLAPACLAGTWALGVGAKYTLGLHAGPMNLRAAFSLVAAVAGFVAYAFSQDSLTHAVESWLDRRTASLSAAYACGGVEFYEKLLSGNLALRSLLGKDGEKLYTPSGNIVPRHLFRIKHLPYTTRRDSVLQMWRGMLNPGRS
inactive: lapatinib 0.018 | pictilisib 0.002 | crizotinib 0.053 | [1] -0.005 | gandotinib -0.125 | tozasertib -0.016 | doramapimod -0.056 | bafetinib -0.059 | [2] -0.013 | quisinostat -0.018 | [6] 0.036 | [7] 0.029 | [8] 0.067

TNIK (UniProt C9J338)
inactive: lapatinib -0.042 | pictilisib -0.023 | crizotinib -0.075 | duvelisib 0.115 | gandotinib 0.344 | tozasertib 0.012 | doramapimod 0.005 | bafetinib -0.258 | [2] 0.344 | dasatinib -0.055 | [5] -0.043 | quisinostat -0.292 | [6] -0.043 | [7] 0.015 | [8] -0.068
active: [1] -0.443

TTK (UniProt P33981)
UniProt P33981, sequence (P33981 whole entry, looked up): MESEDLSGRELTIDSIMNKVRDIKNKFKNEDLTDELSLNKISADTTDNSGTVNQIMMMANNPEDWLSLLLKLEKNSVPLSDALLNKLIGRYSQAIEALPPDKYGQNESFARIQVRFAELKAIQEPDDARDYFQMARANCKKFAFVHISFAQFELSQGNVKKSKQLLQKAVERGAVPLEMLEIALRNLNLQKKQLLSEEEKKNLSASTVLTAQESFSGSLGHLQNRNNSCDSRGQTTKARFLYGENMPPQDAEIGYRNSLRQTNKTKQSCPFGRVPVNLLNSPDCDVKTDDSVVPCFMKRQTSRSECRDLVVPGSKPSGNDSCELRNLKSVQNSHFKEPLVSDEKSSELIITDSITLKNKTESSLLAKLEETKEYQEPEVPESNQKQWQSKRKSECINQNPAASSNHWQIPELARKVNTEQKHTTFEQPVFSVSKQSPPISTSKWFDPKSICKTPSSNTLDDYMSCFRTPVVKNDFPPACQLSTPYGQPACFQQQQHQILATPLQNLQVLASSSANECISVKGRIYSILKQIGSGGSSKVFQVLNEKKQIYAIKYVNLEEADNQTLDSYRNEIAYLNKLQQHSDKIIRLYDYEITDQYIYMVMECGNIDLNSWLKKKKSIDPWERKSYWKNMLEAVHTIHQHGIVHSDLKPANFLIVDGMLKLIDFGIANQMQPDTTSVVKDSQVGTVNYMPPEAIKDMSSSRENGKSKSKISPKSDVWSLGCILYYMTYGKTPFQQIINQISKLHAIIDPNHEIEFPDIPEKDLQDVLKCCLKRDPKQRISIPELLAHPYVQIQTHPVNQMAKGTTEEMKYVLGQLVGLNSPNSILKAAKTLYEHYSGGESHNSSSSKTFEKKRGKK
inactive: lapatinib 0.061 | pictilisib 0.142 | crizotinib -0.008 | [1] 0 | duvelisib -0.031 | gandotinib 0.058 | tozasertib -0.054 | doramapimod 0.143 | bafetinib -0.068 | [2] 0.024 | nilotinib 0.007 | [3] 0.236 | dasatinib -0.014 | [4] 0.185 | [5] 0.013 | quisinostat -0.062 | tipifarnib -0.147 | [6] 0.034 | [7] -0.001 | [8] -0.057

TUBB6 (UniProt K7ES63)
inactive: lapatinib -0.1 | pictilisib 0.021 | crizotinib -0.277 | [1] -0.178 | gandotinib 0.042 | tozasertib 0.122 | doramapimod 0.2 | bafetinib -0.278 | [2] 0.253 | nilotinib -0.051 | [3] 0.112 | [4] -0.155 | quisinostat -0.267 | tipifarnib 0.08 | [6] 0.049 | [7] 0.08 | [8] -0.008

TRAPPC9 isoform 2 (UniProt Q96Q05)
UniProt Q96Q05, sequence (Q96Q05 whole entry, looked up): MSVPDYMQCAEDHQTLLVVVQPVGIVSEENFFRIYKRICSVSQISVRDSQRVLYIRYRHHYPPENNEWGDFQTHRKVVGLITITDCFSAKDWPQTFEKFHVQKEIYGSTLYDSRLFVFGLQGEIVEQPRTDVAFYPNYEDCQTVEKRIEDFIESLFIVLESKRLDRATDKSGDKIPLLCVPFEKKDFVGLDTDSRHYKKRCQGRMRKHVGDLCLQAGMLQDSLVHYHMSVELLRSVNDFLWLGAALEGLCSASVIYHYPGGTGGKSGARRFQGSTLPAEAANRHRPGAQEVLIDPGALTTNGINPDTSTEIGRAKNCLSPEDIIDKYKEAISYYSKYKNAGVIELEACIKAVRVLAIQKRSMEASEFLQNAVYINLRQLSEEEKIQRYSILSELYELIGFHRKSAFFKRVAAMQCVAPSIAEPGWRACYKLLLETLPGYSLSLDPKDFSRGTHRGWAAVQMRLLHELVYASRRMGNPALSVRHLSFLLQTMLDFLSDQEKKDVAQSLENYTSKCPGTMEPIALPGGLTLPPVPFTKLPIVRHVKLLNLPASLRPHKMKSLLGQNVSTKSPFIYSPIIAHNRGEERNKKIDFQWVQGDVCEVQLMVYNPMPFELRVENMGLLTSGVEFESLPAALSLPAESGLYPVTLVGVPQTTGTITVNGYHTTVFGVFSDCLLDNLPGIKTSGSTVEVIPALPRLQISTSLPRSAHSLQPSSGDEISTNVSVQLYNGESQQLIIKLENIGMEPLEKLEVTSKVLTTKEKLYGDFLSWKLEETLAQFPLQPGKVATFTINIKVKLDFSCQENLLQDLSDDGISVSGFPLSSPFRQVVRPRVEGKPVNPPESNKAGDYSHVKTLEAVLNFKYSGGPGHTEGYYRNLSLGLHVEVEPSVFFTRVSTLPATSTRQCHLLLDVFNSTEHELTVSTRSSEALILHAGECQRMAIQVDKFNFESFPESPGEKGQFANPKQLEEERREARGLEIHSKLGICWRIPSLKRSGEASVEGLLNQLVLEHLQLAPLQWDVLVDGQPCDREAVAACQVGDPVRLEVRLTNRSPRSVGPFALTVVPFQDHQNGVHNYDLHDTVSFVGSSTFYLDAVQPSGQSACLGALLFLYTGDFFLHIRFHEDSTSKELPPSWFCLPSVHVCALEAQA
inactive: lapatinib -0.02 | pictilisib 0.012 | crizotinib -0.084 | [1] -0.053 | duvelisib -0.038 | gandotinib -0.037 | tozasertib 0.037 | doramapimod 0.029 | bafetinib -0.026 | [2] 0.021 | nilotinib 0.034 | [3] 0.005 | dasatinib -0.051 | [4] -0.011 | [5] 0.068 | quisinostat -0.07 | tipifarnib 0.026 | [6] 0 | [7] -0.011 | [8] -0.073

TUBB4A (UniProt M0QYM7)
active: [1] -1.05
inactive: lapatinib -0.009 | pictilisib -0.067 | crizotinib -0.176 | gandotinib 0.39 | tozasertib 0.138 | doramapimod 0.116 | bafetinib -0.516 | [2] 0.42 | nilotinib -0.029 | [3] -0.009 | [4] 0.039 | quisinostat -0.116 | tipifarnib 0.013 | [6] 0.107 | [7] -0.048 | [8] 0.126

TXNIP (UniProt Q9H3M7)
UniProt Q9H3M7, sequence (Q9H3M7 whole entry, looked up): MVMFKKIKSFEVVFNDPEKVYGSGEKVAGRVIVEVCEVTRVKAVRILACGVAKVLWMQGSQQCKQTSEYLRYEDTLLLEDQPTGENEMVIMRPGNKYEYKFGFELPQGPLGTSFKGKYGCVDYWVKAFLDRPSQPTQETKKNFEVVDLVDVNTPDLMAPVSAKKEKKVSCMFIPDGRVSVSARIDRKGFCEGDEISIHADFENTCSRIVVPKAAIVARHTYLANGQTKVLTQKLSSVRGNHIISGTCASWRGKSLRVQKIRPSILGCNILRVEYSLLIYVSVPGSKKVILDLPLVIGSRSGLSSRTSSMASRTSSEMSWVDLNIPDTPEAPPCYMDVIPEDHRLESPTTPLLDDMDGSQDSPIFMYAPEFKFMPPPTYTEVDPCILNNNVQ
inactive: pictilisib 0.029 | crizotinib -0.045 | [1] 0.143 | duvelisib 0 | gandotinib -0.089 | tozasertib -0.015 | doramapimod 0.019 | bafetinib -0.042 | [2] -0.037 | nilotinib 0.091 | [3] 0.038 | dasatinib -0.023 | [4] -0.026 | [5] 0.012 | quisinostat -0.077 | tipifarnib -0.022 | [6] 0.029 | [8] 0.005

UBAP2L isoform 1 (UniProt Q14157)
UniProt Q14157, sequence (Q14157 whole entry, looked up): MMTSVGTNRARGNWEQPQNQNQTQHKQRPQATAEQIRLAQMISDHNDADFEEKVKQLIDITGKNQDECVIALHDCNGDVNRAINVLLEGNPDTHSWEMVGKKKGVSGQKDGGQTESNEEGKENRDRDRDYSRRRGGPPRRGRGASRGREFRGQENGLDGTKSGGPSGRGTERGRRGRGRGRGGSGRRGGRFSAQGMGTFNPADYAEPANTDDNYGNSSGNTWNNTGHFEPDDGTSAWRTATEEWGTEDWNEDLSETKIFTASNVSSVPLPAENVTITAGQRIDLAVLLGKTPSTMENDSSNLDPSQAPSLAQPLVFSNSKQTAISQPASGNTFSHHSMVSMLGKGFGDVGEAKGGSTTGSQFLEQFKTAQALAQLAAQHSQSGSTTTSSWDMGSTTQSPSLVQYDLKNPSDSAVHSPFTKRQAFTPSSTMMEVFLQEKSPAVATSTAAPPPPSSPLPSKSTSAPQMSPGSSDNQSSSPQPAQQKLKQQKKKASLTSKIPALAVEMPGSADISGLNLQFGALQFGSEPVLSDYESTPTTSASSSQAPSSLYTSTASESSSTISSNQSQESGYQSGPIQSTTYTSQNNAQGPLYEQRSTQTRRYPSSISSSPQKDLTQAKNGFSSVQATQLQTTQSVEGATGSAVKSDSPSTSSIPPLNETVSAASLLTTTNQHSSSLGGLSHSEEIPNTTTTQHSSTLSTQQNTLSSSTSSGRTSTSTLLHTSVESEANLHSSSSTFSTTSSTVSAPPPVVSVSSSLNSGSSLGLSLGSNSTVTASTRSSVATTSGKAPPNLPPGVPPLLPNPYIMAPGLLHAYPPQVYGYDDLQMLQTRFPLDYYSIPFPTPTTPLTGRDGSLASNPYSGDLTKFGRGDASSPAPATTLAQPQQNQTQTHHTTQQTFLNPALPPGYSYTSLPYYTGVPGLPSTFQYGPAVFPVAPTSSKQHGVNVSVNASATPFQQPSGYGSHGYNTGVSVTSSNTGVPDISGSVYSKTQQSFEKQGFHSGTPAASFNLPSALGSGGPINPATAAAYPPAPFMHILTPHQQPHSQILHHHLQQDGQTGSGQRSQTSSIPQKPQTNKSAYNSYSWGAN
inactive: pictilisib -0.116 | crizotinib 0.376 | doramapimod -0.26 | bafetinib 0.56 | nilotinib -0.03 | [3] -0.081 | [4] 0.09 | quisinostat 0.613 | tipifarnib -0.067 | [6] 0.081

UBAP2L (UniProt F8W726)
inactive: lapatinib -0.15 | crizotinib 0.098 | doramapimod -0.068 | quisinostat 0.11 | [6] 0.043 | [7] 0.099

TSPAN3 (UniProt O60637)
UniProt O60637, sequence (O60637 whole entry, looked up): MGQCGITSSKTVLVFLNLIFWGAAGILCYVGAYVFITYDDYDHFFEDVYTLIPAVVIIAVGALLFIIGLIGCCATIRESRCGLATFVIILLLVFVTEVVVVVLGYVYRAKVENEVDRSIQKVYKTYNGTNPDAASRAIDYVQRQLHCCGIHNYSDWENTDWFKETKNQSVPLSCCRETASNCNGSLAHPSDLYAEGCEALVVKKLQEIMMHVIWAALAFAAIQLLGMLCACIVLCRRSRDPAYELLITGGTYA
active: [1] 0.513
inactive: lapatinib -0.013 | duvelisib -0.058 | gandotinib -0.163 | tozasertib -0.01 | [2] -0.342 | nilotinib 0.004 | [3] -0.003 | dasatinib 0.118 | [4] -0.199 | [5] 0.033 | tipifarnib -0.032 | [7] -0.098 | [8] 0.015
